# Reference: PubChem BioAssay (NCATS)
# Inconclusive results are not listed. A number with no mark means an inactive call. Calls of active or inactive are those of the source. Calls follow the shape of the dose curve; as a rule, active = well fitted inhibition curve with a large enough effect; inconclusive = small, poorly fitted or top-dose-only effect; inactive = flat fitted curve, though single readings scatter.
# Tested on: CRL-7250
# Test: Cytotoxic Profiling of Annotated Libraries Using Quantitative High-Throughput Screening (AID 1296008); also: nearly all actives have a fitted effect of over 60% in size
# Conditions: Five cell lines viability, CellTiter-Glo ATP luminescence, 48-72 h; max response: active compounds read low
# Summary of the method: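 Compounds were pin-transferred onto cells and incubated 48 or 72 hr at 37 degree Celsius, 95% humidity. CellTiter-Glo was added, plates sat 10 min at room temperature, then ATP-coupled luminescence was imaged as the viability read-out.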
# % is scaled to controls: 0 for no effect and ±100 for the full control effect.
Compound,max response,outcome
Cc1cc(=O)oc2cc(O[C@@H]3SC[C@@H](O)[C@H](O)[C@H]3O)ccc12,-1.48%,–
COc1cc(C=O)ccc1O,-1.68%,–
CC(C)(C)c1cc(C=O)cc(C(C)(C)C)c1O,4.77%,–
C=CCNc1nc(NCC=C)nc(N2CCN(C(c3ccc(F)cc3)c3ccc(F)cc3)CC2)n1,-3.37%,–
CCCCC(CC)CNC(=O)CC(C)OC(=O)CCC(=O)O (centres undefined),-4.08%,–
Nc1nc(=O)n([C@@H]2O[C@H](CO)[C@@H](O)[C@@H]2F)cc1I,-26.4%,–
O=C1CC2(CCCC2)CC(=O)N1CCNCC1COc2ccccc2O1 (centres undefined),-5.57%,–
COc1ccc(/C(C)=C/C(=O)O)c(OC)c1,0.36%,–
COc1ccc2c(c1)CCCC2=O,-5.59%,–
C#Cc1ccc(-c2ccccc2F)cc1,-10.3%,–
C/C(=N/NC(=O)c1ccncc1)C(=O)O,0.746%,–
N#CC1(c2ccc(F)cc2)CCC(=O)CC1,-2.26%,–
O=C(CCCl)NCCc1ccccc1,–,inactive
COC(=O)c1cc(S(N)(=O)=O)ccc1OC,-27.4%,–
Nc1ccc(C(=O)OCC(O)CO)cc1 (centres undefined),-0.994%,–
C[N+]1(C)CCC(OC(=O)C(O)(c2ccccc2)C2CCCC2)C1 (centres undefined),2.29%,–
C[C@@H]1CCC[C@H](C)N1CCCC(O)(c1ccccc1)c1ccccn1 (some centres undefined),3.63%,–
Clc1ccc2c(c1)Nc1ccccc1S2,-4.08%,–
COc1cc2c(cc1OC)C(=O)CC2,–,inactive
